An excerpt weighted towards active compounds, which were near 11% of everything screened.
BAZ2B block: inhibitors of human BAZ2B bromodomain; Potency, µM (top dose mostly 114 µM), inactives show at the highest dose activity change, negative = inhibition, usual class: inhibitors; actives 4.4% (n = 360,000); AlphaScreen BAZ2B-H3K14Ac peptide displacement; also: % is scaled to controls: 0 for no effect and ±100 for the full control effect; nearly all actives have a fitted effect of over 60% in size
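BAZ2B 50 nM plus b-H3(5-23)K14Ac 50 nM, PBS pH 7.4/0.01% Tween-20, 30 min RT; compound added (max 110 uM), 30 min RT; streptavidin donor/Ni-chelate acceptor beads 10 ug/mL final, 20 min dark; AlphaScreen read.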
HP1b binding inh: HP1-beta chromodomain-methylated histone interaction inhibition; Potency, µM (highest dose often 114 µM), for the others: top-dose activity change, negative = inhibition, usual class: inhibitors; P83916; AlphaScreen HP1-beta / biotin-H3K9me3 peptide binding; actives 0.56% (n = 390,000); also: nearly all actives have a fitted effect of over 70% in size
Target sequence (P83916 whole entry, looked up): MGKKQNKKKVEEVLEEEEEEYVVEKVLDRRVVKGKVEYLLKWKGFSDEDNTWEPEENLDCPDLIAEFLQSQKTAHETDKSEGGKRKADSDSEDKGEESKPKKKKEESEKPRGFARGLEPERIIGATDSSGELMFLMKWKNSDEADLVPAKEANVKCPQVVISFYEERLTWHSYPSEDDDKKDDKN
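AlphaScreen: HP1-beta (50 nM) preformed 30 min with biotin-H3(1-18)K9me3 peptide (50 nM) in PBS pH 7.4, 0.01% Tween-20. Compound added for 30 min at RT, then streptavidin donor/nickel chelate acceptor beads (10 ug/mL) for 30 min.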
PLK1 PBD block: inhibitors of human PLK1 polo-box domain binding; Potency, µM, for the others: max response, negative = inhibition, usual class: inhibitors; P53350; Plk1 PBD binding of FITC phosphopeptide, fluorescence polarization; actives 2.8% (n = 360,000); AID 720504; also: series mostly up to about 57 µM; % is scaled to controls: 0 for no effect and ±100 for the full control effect; nearly all actives have a fitted effect of over 65% in size
VDR inh: inhibitors of human vitamin D receptor. P11473. VDR-SRC2-3 peptide fluorescence polarization, 2 h. Potency, µM, for inactives: max response, negative = inhibition, hits mostly inhibitors. actives 0.93% (n = 400,000); also: % is scaled to controls: 0 for no effect and ±100 for the full control effect
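Fluorescence polarization assay of small-molecule disruption of VDR binding to coregulator peptide SRC2-3. Compounds and controls pin-transferred, then read after 2 h incubation at ambient room temperature.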
JMJD2A Tudor: inhibitors of human JMJD2A Tudor domain; AlphaScreen JMJD2A-Tudor / H3K4me3 peptide binding; actives 4.4% (n = 390,000); Potency, µM (titrated, usually from 114 µM), for the others: at the highest dose activity change, negative = inhibition, usual class: inhibitors; O75164; AID 504339; also: % is scaled to controls: 0 for no effect and ±100 for the full control effect; nearly all actives have a fitted effect of over 50% in size
G9a inh: blocks human histone lysine methyltransferase G9a. Potency, µM (highest dose often 102 µM), inactives show top-dose activity, negative = inhibition, actives largely listed as inhibitors. G9a H3K9 monomethylation, AlphaScreen, 2 h. actives 8.8% (n = 350,000); also: % is scaled to controls: 0 for no effect and ±100 for the full control effect; nearly all actives have a fitted effect of over 75% in size
Target sequence (Q96KQ7 913-1193 limits assumed): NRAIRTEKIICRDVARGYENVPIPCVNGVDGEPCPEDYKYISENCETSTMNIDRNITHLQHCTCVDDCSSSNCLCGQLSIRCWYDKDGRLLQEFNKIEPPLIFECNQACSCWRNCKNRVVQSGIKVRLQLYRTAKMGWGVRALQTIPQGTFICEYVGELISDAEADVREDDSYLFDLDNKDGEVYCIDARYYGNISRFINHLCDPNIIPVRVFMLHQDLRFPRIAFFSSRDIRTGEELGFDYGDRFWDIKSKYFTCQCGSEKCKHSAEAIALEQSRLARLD
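Readings reflect AlphaScreen signal from monomethyl-H3K9 antibody detection. HMT at 20 nM; substrate b-H3K9 500 nM; cofactor SAM 20 uM; 2 h RT reaction; compounds tested as titrations in qHTS with 15 min preincubation.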
An asterisk follows results filed as active; [ ] = another dose, or the depositor's remark. Calls follow the shape of the dose curve; as a rule, active = well fitted curve in the direction sought with a large enough effect; inconclusive = small, poorly fitted or top-dose-only effect, or another doubt; inactive = no such curve, though single readings can be large; an effect the other way counts as inactive or inconclusive. Potency is read from the fitted curve at half-maximal effect.

`CC(=O)Nc1cc(-c2ccccc2Cl)cn2c(-c3ccc(S(C)(=O)=O)cc3)cnc12` gave PLK1 PBD block -17.0%.
`COc1ccc(C(=O)COC(=O)c2cccc(NC(=O)c3ccc(OC)c(OC)c3)c2)cc1` gave BAZ2B block 6.1%, HP1b binding inh 48.1%, VDR inh 0.3%, JMJD2A Tudor -7.6% and G9a inh 5.1%[59 µM].
Cc1c(Cl)cccc1NC(=O)CN1CCN(CCN=CC2=C(O)CC(c3ccccc3)CC2=O)CC1 (stereo not given) was read as BAZ2B block 13.9%, HP1b binding inh 40.6%, PLK1 PBD block -4.2%, VDR inh -10.3%, JMJD2A Tudor -16.0% and G9a inh 42.8%[59 µM].
For Cc1nn(-c2ccccc2)c2nc(=O)n(-c3ccccc3)cc12 the results were BAZ2B block 2.9%, HP1b binding inh inconclusive, PLK1 PBD block 2.99µM*, VDR inh inconclusive, JMJD2A Tudor inconclusive and G9a inh 10.9%[59 µM].
Screening COCCn1c(-c2ccc(OC)cc2)cnc1SCC(=O)Nc1ccc(OC)cc1OC returned BAZ2B block 44.7µM*, HP1b binding inh -8.7%, PLK1 PBD block inconclusive, VDR inh -27.4%, JMJD2A Tudor -10.6%[57.1 µM] and G9a inh inconclusive.
`CC(=O)c1ccc(N2CCN(CC3CCCCC3)CC2)cc1` gave BAZ2B block inconclusive, HP1b binding inh inconclusive, PLK1 PBD block -17.9%, VDR inh -29.8%, JMJD2A Tudor 35.5µM* and G9a inh 50.1µM*.
`O=C(O)/C=C/c1cn(-c2ccccc2)nc1-c1cccc([N+](=O)[O-])c1` gave BAZ2B block -33.5%, HP1b binding inh 34.6%, PLK1 PBD block -8.5%, VDR inh -3.7%, JMJD2A Tudor -11.6% and G9a inh inconclusive.
For Cc1cc2cc(CNC(=O)c3ccc4c(c3)OCO4)ccc2[nH]1 the results were BAZ2B block inconclusive, HP1b binding inh -7.7%, PLK1 PBD block -4.5%, VDR inh -10.0%, JMJD2A Tudor -33.9% and G9a inh 50.1µM*.
Screening COc1ccccc1NC(=O)Cn1nc(-c2ccc(C)cc2)c2c(c1=O)CCCC2 returned BAZ2B block -26.7%, HP1b binding inh 6.7%, VDR inh 9.6%, JMJD2A Tudor -30.2% and G9a inh -12.1%[59 µM].
For COc1ccc(NC(=O)C2Cc3c(-c4cccc(F)c4)ccnc3O2)cc1OC (stereo not given) the results were PLK1 PBD block -0.5%.
COc1ccc(CN(C)CC2CCCN(CCc3ccc(Cl)cc3)C2)cc1OC (stereo not given) was read as BAZ2B block 0.5%, HP1b binding inh 11.8%, PLK1 PBD block -4.0%, VDR inh 8.7% and JMJD2A Tudor -26.0%.
For COc1cc(C2C(C#N)=C(N)Oc3cc(O)ccc32)cc2c1OCO2 (stereo not given) the results were BAZ2B block -11.1%, HP1b binding inh inconclusive, PLK1 PBD block -18.7%, VDR inh -10.2%, JMJD2A Tudor 1.5%[11.4 µM] and G9a inh -2.0%[59 µM].
`CCOC(=O)c1ccc(NC(=O)CC2C(=O)OCCN2CC)cc1` (stereo not given) gave BAZ2B block -48.7%, HP1b binding inh 19.4%, PLK1 PBD block -5.1%, VDR inh -25.5%, JMJD2A Tudor -10.8% and G9a inh 6.31µM*.
Screening O=C(O)c1ccccc1/C=N/NC(=O)c1cc(-c2ccco2)nc2ccccc12 returned BAZ2B block 20µM*, HP1b binding inh inconclusive, PLK1 PBD block inconclusive, VDR inh -15.6%, JMJD2A Tudor 50.1µM* and G9a inh 14.1µM*.
For O=C(Nc1nnc(-c2cccnc2)o1)c1cccc(Cl)c1 the results were BAZ2B block inconclusive, HP1b binding inh 44.4%, PLK1 PBD block -7.5%, VDR inh -2.1%, JMJD2A Tudor -9.0% and G9a inh inconclusive.
For COC(=O)N1C(=O)[C@@](c2ccccc2)(C2CCCC2)N1C(=O)OC the results were BAZ2B block 2.0%, HP1b binding inh 30.4%, PLK1 PBD block inconclusive, VDR inh -24.9% and JMJD2A Tudor -21.7%.
For COc1ccc(CCNC(=O)CNCC2CCCCC2)cc1OC the results were BAZ2B block 56.2µM*, HP1b binding inh inconclusive, PLK1 PBD block -2.8%, VDR inh 2.0%, JMJD2A Tudor 25.1µM* and G9a inh -4.2%.
O=C1NC(=O)C(=CC=Cc2ccccc2)S1 was read as PLK1 PBD block -15.2%.
For O=C(COC(=O)c1ccccc1F)Nc1cccnc1Cl the results were BAZ2B block -11.8%, HP1b binding inh 60.6%, PLK1 PBD block -6.2%, VDR inh 8.6%, JMJD2A Tudor 12.7% and G9a inh 3.9%.
Cc1cccc(-c2nsc(SCC(=O)c3ccc(Cl)cc3)n2)c1 was read as BAZ2B block 12.6%, HP1b binding inh 80.8%, PLK1 PBD block 16.8µM*, VDR inh -10.0%, JMJD2A Tudor 44.3% and G9a inh -12.2%.
`COC(=O)C1=C(C(=O)OC)C2(OC1c1ccccc1C)C(=O)c1ccccc1C2=O` (stereo not given) gave BAZ2B block 4.9%, HP1b binding inh 16.5%, PLK1 PBD block -10.1%, VDR inh -2.0%, JMJD2A Tudor -13.3% and G9a inh 14.1µM*.
O=C1CC(c2ccco2)CC(O)=C1C=Nc1cc(Cl)ccc1Cl (stereo not given) was read as BAZ2B block 50.1µM*, HP1b binding inh -6.1%, PLK1 PBD block -7.2%, VDR inh -14.5%, JMJD2A Tudor inconclusive and G9a inh 7.08µM*.
`O=C(O)c1cc(N/N=C/c2ccc(-c3ccc(F)cc3)o2)ccc1Cl` gave BAZ2B block inconclusive, HP1b binding inh -9.6%, PLK1 PBD block inconclusive, VDR inh -14.3%, JMJD2A Tudor -18.0% and G9a inh 50.1µM*.
Screening CC(C)CN(C(=O)COC(=O)CSc1ccc([N+](=O)[O-])cc1)C1CCS(=O)(=O)C1 (stereo not given) returned BAZ2B block -1.4%, HP1b binding inh -4.0%, PLK1 PBD block 18.9µM*, VDR inh inconclusive, JMJD2A Tudor -20.7% and G9a inh -35.6%.
`CCN(CC)C(=O)CSc1nc2cc3c(cc2c(=O)n1CCCCCC(=O)NCCc1ccc(OC)c(OC)c1)OCO3` gave BAZ2B block -9.7%, HP1b binding inh 22.5%, VDR inh -2.3%, JMJD2A Tudor -12.3% and G9a inh 5.2%[59 µM].
